Holding throughout (test): NCI-60 one-dose screen, 48 h (100 = growth as untreated, 0 = no growth, -100 = all killed)
Settings in all cases: 10 µM

The test system of test [1] is NCI-H23 lung.
Test [2] deals with NCI-H522 lung.
For test [3], the system named is MALME-3M melanoma.
For test [4], the system named is MDA-MB-231 breast.
Test [5] has as its system M14 melanoma.
Test [6] concerns UACC-62 melanoma.
For test [7], the system named is LOX IMVI melanoma.
The test system of test [8] is SK-MEL-28 melanoma.
In test [9] the test system is SR leukemia.
The subject of test [10] is OVCAR-8 ovarian.
Test [11] concerns OVCAR-5 ovarian.
For test [12], the system named is OVCAR-4 ovarian.
The subject of test [13] is SK-OV-3 ovarian.
Test [14] concerns IGROV1 ovarian.
Test [15] has as its system HS 578T breast.
The test system of test [16] is T-47D breast.
For test [17], the system named is SW-620 colon.
The subject of test [18] is MCF7 breast.
The subject of test [19] is HCT-116 colon.
The subject of test [20] is KM12 colon.

The structures appear in SMILES notation. Several values for one entry are separate records, joined by “and”; a condition that tells them apart may be missing. Identical values can stand only once. Compounds without any hit were thinned out: in the full panel of roughly 83,000, 20% have a hit.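 Method: cells in 96-well plates; compound added at one concentration; 48 h incubation; percent growth measured; values under 10 scored active.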 A structure can be active in one record and inactive in another. Activity calls are given as the source filed them.

Take `C/C=C/CC(C)C(O)[C@H](NC(=O)[C@@H]1CCCN1C(=O)C(C)(C)NC(=O)CCCCCCCCC)C(=O)NC(C)(C)C(=O)N[C@@H](CCC(N)=O)C(=O)N[C@H](CCC(N)=O)C(=O)NC(C)(C)C(=O)NC(C)(C)C(=O)N[C@@H](CCC(N)=O)C(=O)N[C@H](CC(C)C)C(=O)N[C@H](CO)CC(C)C` (stereo not given in full): the growth in test [1] is 37.1% (inactive) and -16.1% (active); in test [2], -41.2% (active) and -62.8% (active); in test [3], -41.5% (active) and -92.4% (active); in test [4] it was 6.89% (active) and -91.8% (active); in test [5], -31.6% (active) and -53.6% (active); in test [6], -0.972% (active) and -81.2% (active). Also, the growth is -78.5% (active) and -80.2% (active) in [7]; -84.9% (active) and -100% (active) in [8]; -57.3% (active) and 12.2% (inactive) in test [9]; 16.4% (inactive) and 4.24% (active) in test [10]; 50.4% (inactive) and -66.8% (active) in test [11]; 60% (inactive) and 47.2% (inactive) in [12]. Also, the growth is 61.8% (inactive) and 50.9% (inactive) in test [13]; 30.5% (inactive) and 5.27% (active) in test [14]; -36.6% (active) and -60.1% (active) in test [15]; 24.8% (inactive) and 10.8% (inactive) in test [16]; 33.1% (inactive) and 15.3% (inactive) in test [17]; 2.98% (active) and -45.1% (active) in test [18]. The growth in test [19] was 13.1% (inactive) and 6.15% (active); in test [20] it was -75.9% (active) and -59% (active).

In the case of `CC1=C[C@H]2O[C@@H]3C[C@H]4OC(=O)/C=C\C=C\[C@H]([C@@H](C)O)OCC[C@@H](C)[C@H](O)C(=O)OC[C@@]2(CC1)[C@]4(C)[C@]31CO1`, the growth was -36.6% (active) in [1]; -43.4% (active) in test [2]; -67.9% (active) in test [3]; -25.2% (active) in test [4]; -76% (active) in [5]; -66.6% (active) in test [6]. The growth in test [7] is -79% (active); in test [8], -49.1% (active); in [9], -10.5% (active); in test [10] it was -12.8% (active); in test [11], -16.8% (active); in [12], -19% (active). The growth in test [13] was -18.6% (active); in test [14], -13.4% (active); in test [15], -6.56% (active); in [16], -19% (active); in test [17], 0.381% (active); in [18] it was -7.85% (active). Also, the growth is -27.7% (active) in test [19] and 4.84% (active) in test [20].

With `C[C@@H]1C[C@H]2C(=O)O[C@@H](C)C(NC(=O)[C@H](Cc3cc(F)cc(F)c3)NC(=O)Nc3ccc(OS(=O)(=O)F)cc3)C(=O)N3CCC[C@H]3C(=O)N3CCO[C@H](C)[C@H]3C(=O)N[C@@H](CO)C(=O)N2C1` (stereo not given in full), the growth is 36.1% (inactive) in test [1]; 20.3% (inactive) in test [2]; 39% (inactive) in test [3]; 32% (inactive) in test [4]; 23.6% (inactive) in test [5]; 23.5% (inactive) in test [6]. Further, the growth in test [7] is 7.58% (active); in [8], 40.5% (inactive); in test [9], 25.3% (inactive); in test [10], 23.6% (inactive); in test [11] it was 33.4% (inactive); in test [12] it was 26.2% (inactive). Besides, the growth in [13] is 18.7% (inactive); in test [14], 47.4% (inactive); in [15], 40.2% (inactive); in test [16] it was 33% (inactive); in [17] it was 39% (inactive); in [18] it was 16.8% (inactive). Moreover, the growth is 9.86% (active) in test [19] and 37.8% (inactive) in [20].

On to `CC1=C2C(=C[C@@](C)(COC(=O)c3ccc(S(=O)(=O)F)cc3)[C@@H]2O)C(=O)[C@](C)(O)C12CC2`, for which the growth in [1] is -32.2% (active); in [2], -64.5% (active); in test [3], -56.1% (active); in [4] it was -16.3% (active); in [5] it was -85% (active); in test [6] it was -77.1% (active). The growth in test [7] is -40.2% (active); in [8] it was -66.3% (active); in [9] it was -0.78% (active); in [10], -31.1% (active); in test [11], -12.4% (active); in test [12] it was -33.5% (active). In addition, the growth in [13] is -24.7% (active); in test [14], -13.9% (active); in test [15] it was -16% (active); in test [16] it was 0.908% (active); in test [17], -20.5% (active); in [18], 1.68% (active). The growth in test [19] was -4.41% (active); in test [20], 7.74% (active).

Consider `COc1cc(C)c(-c2ccc(OC)c(=O)cc2C)c(OC)c1OC`, for which the growth in test [1] is 22.3% (inactive) and 106% (inactive); in test [2], -11.4% (active) and 98.2% (inactive); in test [3], 46.7% (inactive) and 95.3% (inactive); in test [4], 18.3% (inactive) and 99.8% (inactive); in [5] it was 4.63% (active) and 101% (inactive); in test [6], 30.8% (inactive) and 86.1% (inactive). Further, the growth is 18% (inactive) and 106% (inactive) in test [7]; 47.9% (inactive) and 103% (inactive) in test [8]; 9.85% (active) and 89.4% (inactive) in [9]; 5.3% (active) and 100% (inactive) in test [10]; 24.6% (inactive) and 98.9% (inactive) in [11]; 70.9% (inactive) and 96.9% (inactive) in test [12]. Moreover, the growth in test [13] was 32.4% (inactive) and 102% (inactive); in [14], 27.2% (inactive) and 103% (inactive); in test [15], 1.63% (active) and 109% (inactive); in test [16], 61% (inactive) and 137% (inactive); in test [17], 19.6% (inactive) and 104% (inactive); in [18] it was 14.8% (inactive) and 91.5% (inactive). Besides, the growth is 11.9% (inactive) and 102% (inactive) in test [19]; 6.94% (active) and 109% (inactive) in test [20].
